# Unmarked numbers belong to inactive results.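 The calls were made as follows: active = AUC reduced over 20% with Padj below 0.05 in at least 2 of 3 replicates; inactive = otherwise.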
# How the values were obtained:
# Experiment in all cases: growth AUC relative to DMSO control (median of replicates) (fraction); higher = more growth (less inhibition), active = hit call of the paper
# Settings in all cases: 20 µM; 24 h
# [1] = tested on: Akkermansia muciniphila
# Procedure, shortened: (§1)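 Gut bacterial monocultures were grown anaerobically at 37 °C in mGAM from a starting OD600 of 0.05 with 20 µM compound (1% DMSO), in round-bottom 96-well plates under pierced gas-permeable seals, and OD600 was read hourly for 24 h. With the minimum OD set to 0, area under the growth curve was normalised to the plate median of solvent-only wells, or to row and column medians on the industrial chemical plate. Each value is the median of three biological replicates grown on separate days.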
# [2] = tested on: Bacteroides caccae
# Procedure, shortened: as §1
# [3] = tested on: Bacteroides clarus
# Procedure, shortened: as §1
# [4] = tested on: Bacteroides dorei
# Procedure, shortened: as §1
# [5] = tested on: Bacteroides stercoris
# Procedure, shortened: as §1
# [6] = tested on: Bacteroides thetaiotaomicron
# Procedure, shortened: as §1
# [7] = tested on: Bacteroides uniformis
# Procedure, shortened: as §1
# [8] = tested on: Bifidobacterium longum subsp. longum
# Procedure, shortened: as §1
# [9] = tested on: Clostridium difficile
# Procedure, shortened: as §1
# [10] = tested on: Collinsella aerofaciens
# Procedure, shortened: as §1
# [11] = tested on: Coprococcus comes
# Procedure, shortened: as §1
# [12] = tested on: Escherichia coli ED1a
# Procedure, shortened: as §1
# [13] = tested on: Escherichia coli IAI1
# Procedure, shortened: as §1
# [14] = tested on: Eubacterium rectale
# Procedure, shortened: as §1
# [15] = tested on: Fusobacterium nucleatum subsp. animalis
# Procedure, shortened: as §1
# [16] = tested on: Lactobacillus gasseri
# Procedure, shortened: as §1
# [17] = tested on: Lactobacillus paracasei
# Procedure, shortened: as §1
# [18] = tested on: Odoribacter splanchnicus
# Procedure, shortened: as §1
# [19] = tested on: Parabacteroides distasonis
# Procedure, shortened: as §1
# [20] = tested on: Parabacteroides merdae
# Procedure, shortened: as §1
SMILES,growth AUC [1],growth AUC [2],growth AUC [3],growth AUC [4],growth AUC [5],growth AUC [6],growth AUC [7],growth AUC [8],growth AUC [9],growth AUC [10],growth AUC [11],growth AUC [12],growth AUC [13],growth AUC [14],growth AUC [15],growth AUC [16],growth AUC [17],growth AUC [18],growth AUC [19],growth AUC [20]
CCCCCCC(C)OC(=O)COc1nc(F)c(Cl)c(N)c1Cl (stereo not given),0.94,0.885,0.874,1,0.699,0.97,0.874,0.848,0.952,0.928,0.928,1,1.01,0.875,0.935,0.967,0.942,1.04,0.919,0.891
CCCOC(=O)c1ccc(O)cc1,0.879,0.979,0.986,1.02,0.993,0.989,0.984,1.01,0.98,1.01,1,0.986,0.971,0.951,0.985,1.06,1.01,0.945,1.01,0.988
FC(F)(F)c1cccc(C(c2ccccc2)(c2ccccc2)n2cncn2)c1,0.852,0.02 (active),0.93,0.92,0.892,0.869,0.877,0.948,1.04,0.924,0.713,0.975,0.959,0.646 (active),0.899,0.851,1.11,1.03,0.842,0.619 (active)
Cc1cccc(C)c1N(C(=O)CCl)C1CCOC1=O (stereo not given),1.05,0.802,0.993,0.971,1.1,0.647 (active),0.894,1.04,0.966,0.959,0.889,0.963,1.01,1.09,1.02,0.953,1.01,0.408,0.99,0.981
CCCCOC(=O)[C@@H](C)Oc1ccc(Oc2ccc(C(F)(F)F)cn2)cc1,0.865,0.983,0.932,0.951,0.851,0.948,0.918,0.969,0.989,0.963,0.961,0.989,0.997,0.918,0.789,0.915,0.993,0.977,0.844,0.96
NC(=O)c1nn(-c2c(Cl)cc(C(F)(F)F)cc2Cl)c(N)c1S(=O)C(F)(F)F (stereo not given),0.886,0.973,0.953,0.995,0.965,0.972,0.977,0.976,1,0.985,0.958,0.964,0.983,1.07,0.945,0.937,0.982,0.948,1.02,0.962
COc1cc(OC)nc(NC(=O)NS(=O)(=O)N(C)S(C)(=O)=O)n1,0.951,1.03,1.05,1.01,1.06,0.982,0.98,0.945,0.907,1.04,1,1.02,1.01,1.04,1.01,1.06,1.04,1.06,1.01,0.983
CCOc1nc(F)cc2nc(S(=O)(=O)Nc3c(Cl)cccc3C(=O)OC)nn12,0.983,0.999,0.984,0.988,0.978,0.999,0.987,0.982,0.98,1.02,0.984,0.991,1.01,0.967,0.995,1.01,1.06,1.04,1.05,1.02
CCN(CC)c1nc(C)cc(=O)[nH]1,1.08,0.974,1.03,1.02,1.11,0.996,0.961,1.02,1.01,1.01,1.04,0.995,0.998,0.907,1.06,0.998,0.989,1.03,1,1
O=C(O)COc1ccc(Cl)c2cccnc12,0.981,1.03,1.03,0.976,1.14,0.997,1,0.99,0.954,1.02,0.997,1.05,1.04,1.02,1.11,1.07,1.01,1.01,1,1
Cn1cc(C(=O)Nc2ccccc2-c2cc(F)c(F)c(F)c2)c(C(F)F)n1,0.832,0.995,0.937,0.972,0.931,0.93,0.984,0.919,0.98,0.987,0.97,0.985,0.987,0.937,0.873,0.995,0.943,0.964,0.916,0.937
CCCCN(C)C(=O)Nc1ccc(Cl)c(Cl)c1,0.739,0.886,0.952,0.97,1.16,0.899,0.864,0.951,0.943,1,1.04,1.01,1,1.04,1.01,0.965,0.98,0.901,0.816,0.932
Cc1ccc(C(C)NC(=O)[C@@H](NC(=O)OC(C)C)C(C)C)cc1 (stereo not given in full),1.06,0.975,1.03,1.01,1.11,0.984,0.973,0.97,0.951,0.986,1.01,1.01,0.992,1.08,1.08,0.895,1.02,0.953,0.917,1.01
CC1=C(C(=O)Nc2ccccc2)CCCO1,0.955,0.992,1.01,1.01,0.951,0.99,1.06,1.15,1.01,1.01,1.01,0.992,0.981,0.974,0.969,0.952,1.03,1.05,0.974,1.01
Cc1cccc(C)c1N(CCSCC(O)C(=O)[O-])C(=O)CO.[Na+] (stereo not given),1.15,0.993,1.02,0.907,1.01,0.98,1.01,1.05,0.992,0.913,1.04,0.977,0.97,1.07,0.984,0.849,0.95,1.01,0.927,0.99
CCOC(N)=O,1.13,1.01,1.02,1.04,1.17,1.01,1.01,1.06,1.01,1.01,1.03,1.01,1.03,1,1.04,1.02,1.02,0.955,1.1,1.03

SMILES,growth AUC [1],growth AUC [2],growth AUC [3],growth AUC [4],growth AUC [5],growth AUC [6],growth AUC [7],growth AUC [8],growth AUC [9],growth AUC [10],growth AUC [11],growth AUC [12],growth AUC [13],growth AUC [14],growth AUC [15],growth AUC [16],growth AUC [17],growth AUC [18],growth AUC [19],growth AUC [20]
C=CCO/N=C(\CCC)C1=C([O-])CC(C)(C)C(C(=O)OC)C1=O.[Na+] (stereo not given),1.2,1,1.03,0.933,1.07,1.02,1.01,1.05,1.05,1.03,1.03,1.02,1.02,1.12,1.12,0.892,1.04,1.05,1.01,1.06
CC(C)(NC(=O)C(Br)C(C)(C)C)c1ccccc1 (stereo not given),0.896,1.01,0.924,0.995,0.766,0.971,1.06,0.84,1.01,1.01,0.959,1.01,0.983,0.889,0.895,1.12,0.895,0.983,0.97,0.95
CCc1cccc(C)c1N(C(=O)CS(=O)(=O)[O-])C(C)COC.[Na+] (stereo not given),1.08,0.952,0.987,0.91,0.951,0.727 (active),0.993,0.954,0.991,0.923,0.948,0.954,0.941,1.05,0.881,0.91,1.02,0.908,0.925,0.941
CC1=C(c2ccccc2)C(=O)N(C(C)(C)c2cc(Cl)cc(Cl)c2)CO1,1.11,0.962,0.925,0.981,0.895,0.93,0.917,0.956,1.02,0.965,0.972,1.01,0.987,0.982,0.935,1.01,1.04,0.972,0.732 (active),0.811
CC(C)(CO)C(O)(CCc1ccc(Cl)cc1)Cn1cncn1 (stereo not given),1.01,0.955,0.998,0.967,1.01,0.969,0.994,0.967,0.991,0.991,0.989,1.03,0.999,1.1,1,0.88,1.04,0.979,0.88,0.985
CC(C)(c1ccc(O)cc1)c1ccc(O)cc1,1.01,1.07,1.04,1.01,1.14,1.02,1.06,1.06,1.08,1.03,1.01,0.994,0.989,1.04,1.1,1,1.04,1.07,1.38,1.07
CCCCC(CC)COC(=O)COc1cc(Cl)c(Cl)cc1Cl (stereo not given),0.936,0.97,0.93,0.984,1.03,0.987,0.993,0.807,0.999,0.948,0.976,0.99,1.03,0.903,0.9,1.06,1.05,0.998,0.965,0.937
CC(C)Nc1nc(N)nc(Cl)n1,0.991,1.03,1.03,1.01,1.07,1.04,1.01,1,1.03,1.02,1.01,1.01,1.05,1.01,1.05,0.98,0.96,1.06,1.06,1.04
CCCCCCCCCCCC[N+](C)(C)Cc1ccc(CC)cc1.[Cl-],0.765,0.0238 (active),0.234 (active),0.92,0.00577 (active),0.00582 (active),0.0211 (active),0.665 (active),0.73,0.502 (active),0.374 (active),0.981,0.945,0.863,0.902,0.651 (active),0.708,0.973,0.671 (active),0.708 (active)
CC(=O)CC(c1ccccc1)c1c(O)c2ccccc2oc1=O (stereo not given),0.913,1.01,0.93,1.02,0.965,0.952,0.952,1,0.998,0.966,1.01,0.967,0.982,0.963,1.02,0.957,0.943,0.927,0.907,1.01
CC(C)N(C(=O)C(=O)O)c1ccccc1,1.01,1.01,1.05,1.03,1.13,1.01,1.01,1.08,1.02,0.981,1.03,1.06,1.05,1.11,1.09,1.07,1.02,1.05,1.07,1.03
COC(=O)C(Cl)Cc1ccc(Cl)cc1 (stereo not given),1.01,0.921,0.973,0.99,1.03,1.02,0.921,1.01,0.983,0.936,0.962,0.994,0.971,0.994,0.995,0.891,1.06,0.899,1,0.901
CSc1nc(NC2CC2)nc(NC(C)(C)C)n1,0.845,1.03,0.988,1.03,0.871,0.895,1,1.04,1.04,1.06,0.981,1.03,1.03,0.974,1.06,1.05,0.987,1.11,1.02,0.991
Cc1cc(CC(C)CC(C)(C)C)n(O)c(=O)c1.NCCO (stereo not given),1.22,0.993,0.982,0.99,0.932,0.999,1,0.991,0.977,0.933,0.995,1.04,1,0.788,1.02,0.971,1.01,0.997,1,1.03
COCCN(C(=O)CO)c1c(C)cccc1C(=O)O,1.23,0.963,1,0.964,1.03,1.01,0.961,1.06,0.94,0.936,0.972,0.976,0.956,1.09,0.968,0.811,0.996,1,0.904,0.986
NC(Cn1cncn1)C(=O)O (stereo not given),0.948,0.985,0.992,0.983,1.01,1,0.998,0.966,0.981,1.01,1.01,0.966,0.976,0.93,0.94,0.999,0.977,0.967,1.05,1.01

# From the supplement of paper PMC12669032
